“And” between values parts separate entries of the source, which are not always exact repeats. Equal values may be shown once. Inconclusive results are not listed. The source made the active and inactive calls. Calls come from the whole dose curve; as a rule, active = well fitted inhibition curve with a large enough effect in the repeat runs; inconclusive = weak or mixed curves; inactive = no such curve, though single readings can be large or run the other way.
% is set by controls: 0 for no effect and ±100 for the full control effect; potency is the fitted concentration of half-maximal effect.

The test in a line: qHTS assay to identify small molecule antagonists of the thyroid receptor (TR) signaling pathway (AID 743065). Note: nearly all actives have a fitted effect of over 55% in size. Conditions: GH3.TRE-Luc, T3-stimulated luciferase inhibition, 23.5 h; series mostly up to 70.3 µM; activity, negative = inhibition: at the top concentration. An excerpt: U.S. Tox21 Program National Center for Advancing Translational Sciences [NCATS] NIH Chemical Genomics Center [NCGC] U.S. Environmental Protection Agency [EPA] National Institutes of Environmental Health Sciences [NIEHS] National Toxicology Program [NTP] U.S. Food and Drug Administration [FDA] Tox21 Assay Overview: Thyroid receptor (TR), a nuclear hormone receptor, plays an important role in development, proliferation, differentiation, metabolism, brain function, and cardiovascular system. […] To profile the Tox21 10K compound library in TR signaling, a cell-based GH3-TRE-Luc assay (GH3.TRE-Luc cell line, developed by the laboratory of Dr. Albertinka J. Murk, Wageningen University) was used to measure the inhibition of TR. GH3 (rat pituitary tumor) cells stably expressing a TR activity sensor consisting of two TR response elements and a luciferase reporter gene.
Tox21 Assay Protocol Summary: GH3.TRE-Luc cells were dispensed at 1500 cells/4 uL/well into 1536-well white solid bottom plates using a Multidrop Combi dispenser (Thermo Fisher Scientific Inc., Waltham, MA). After the assay plates were incubated at 37 C for 4 hours, 23 nL of library compound or DMSO controls was transferred to the assay plates by a pintool station (Kalypsys, San Diego, CA), followed by addition of 1 ul of T3 (1 nM, final concentration in the wells) to stimulate TR transactivation. The assay plates were incubated at 37 C for 23.5 h, and then 1 uL of CellTiter-Fluor reagent (Promega, Madision, WI) of measuring cytotoxicity was added to each well using a Bioraptr Flying Reagent Dispenser (FRD) workstation (Beckman Coulter, Indianapolis, IN, USA). The plates were incubated at 37 C and 5% CO2 for additional 30 min, and fluorescence intensity was measured by a ViewLux plate reader (PerkinElmer, Shelton, CT). For measuring luciferase reporter gene activity, 4 uL of ONE-Glo Luciferase Assay reagent (Promega) was added to each well using a Bioraptr FRD (Beckman Coulter), followed by 30 min incubation at room temperature. The luminescence intensity of plates was recorded by a ViewLux plate reader (PerkinElmer, Shelton, CT).
(In general: Quantitative high-throughput screening tests each substance at several concentrations.)
Take `CN1CCN(c2cc3c(cc2F)c(=O)c(C(=O)O)cn3-c2ccc(F)cc2)CC1`: the “activity, negative = inhibition” value was -6.55% (inactive). In the case of `CC(C)(C)NCCNC(C)(C)C`, the “activity, negative = inhibition” value was -0.0078% (inactive). Still for that read-out and setting: the result for `N=C(N)c1ccc2cc(OC(=O)c3ccc(N=C(N)N)cc3)ccc2c1` reads 0.209% (inactive). Same read-out and setting: in the case of `CCC=O` it was 42.7% [at 95 µM] (inactive). Consider `O=c1n(CCO)c(=O)n(CCO)c(=O)n1CCO`, for which the Potency entry was “inactive”. With `CCCCCCCCCCCCCC=O`, the activity, negative = inhibition is -3.68% [at 8.44 µM] (inactive).

As to `CC(C)(O)C#CC(C)(C)O`, the “activity, negative = inhibition” value is -0.0254% [at 95 µM] (inactive). Still for that read-out and setting: the result for `C1OCOCO1` reads -7.04% [at 95 µM] (inactive); that for `NC(=O)c1ccc([N+](=O)[O-])cc1`, 18.7% (inactive). As for `CC(=O)CC(C)(C)C1CCCCC1`, the “activity, negative = inhibition” value was 0.576% (inactive). Take `COc1cc(C(=O)N2CCCCCCC2)cc(OC)c1OC`: the “activity, negative = inhibition” value was 0.23% (inactive). As to `CC(C)NC(=O)NC(C)C`, the “activity, negative = inhibition” value was 9.47% (inactive). On the same count and under the same terms, in the case of `CCOc1ccc(C(=O)OCCN(CC)CC)cc1` it was -12.6% (inactive); in that of `CCN(Cc1ccncc1)C(=O)C(CO)c1ccccc1` (stereo not given), -3.64% (inactive). Regarding `NS(=O)(=O)c1cc2c(cc1Cl)NC(C1CC3C=CC1C3)NS2(=O)=O` (stereo not given), the “activity, negative = inhibition” value was 1.56% (inactive). Same read-out and setting: the result for `CCCN1CCCC[C@H]1C(=O)Nc1c(C)cccc1C` reads -13.4% (inactive); that for `CCCCCCCCS(=O)(=O)Cl`, 5.55% [at 95 µM] (inactive); that for `CC(=O)OCC(=O)[C@@]1(O)CCC2C3CCC4=CC(=O)CC[C@]4(C)C3[C@@H](O)C[C@@]21C` (stereo not given in full), 0% (inactive).

Turning to `O=c1[nH]c(=O)n([C@H]2C[C@H](O)[C@@H](CO)O2)cc1I`, the “activity, negative = inhibition” value was -0.466% [at 32.5 µM] (inactive).

`N=C(N)c1ccc(OCCCOc2ccc(C(=N)N)cc2)cc1`: the “activity, negative = inhibition” value is -0.969% (inactive). For the compound `CN(C)CCCN1c2ccccc2CCc2ccc(Cl)cc21`, the Potency is 13.3 µM (active) and 17.2 µM (active). As to `CCN1CCC[C@H]1CNC(=O)c1c(O)c(Cl)cc(Cl)c1OC`, the “activity, negative = inhibition” value is 0.12% (inactive). As to `CC(=O)OCC(CCn1cnc2cnc(N)nc21)COC(C)=O`, the “activity, negative = inhibition” value is 8.69% (inactive).

Consider `OC[C@]1(O)OC[C@@H](O)[C@H](O)[C@@H]1O`, for which the Potency result is “inactive”.

Take `O=C(O)CN(CCOCCOCCN(CC(=O)O)CC(=O)O)CC(=O)O`: the “activity, negative = inhibition” value is 1.85% (inactive). Still for that read-out and setting: in the case of `Nc1nc2c(ncn2COC(CO)CO)c(=O)[nH]1` it was 5.42% [at 32.5 µM] (inactive); in that of `COC(=O)c1ccc(C)cc1C1=NC(C)(C(C)C)C(=O)N1` (stereo not given), 11.4% (inactive). Turning to `COC(=O)CCSCCC(=O)OC`, the “activity, negative = inhibition” value is 2.08% (inactive). On to `CCc1ccc(O)c(OC)c1`, for which the “activity, negative = inhibition” value was 10.6% (inactive).

On to `N[C@@H](C(=O)N[C@@H]1C(=O)N2C(C(=O)O)=C(Cl)CS[C@H]12)c1ccccc1`, for which the “activity, negative = inhibition” value was -0.561% (inactive). On the same count and under the same terms, the result for `FC1(F)C(F)(F)C(F)(F)C2(F)C(F)(F)C(F)(F)C(F)(F)C(F)(F)C2(F)C1(F)F` (stereo not given) reads 3.03% (inactive). For the compound `COC(=O)C1=C(C)NC(C)=C(C(=O)OC)C1c1ccccc1[N+](=O)[O-]`, the Potency is 30.7 µM (active). With `N[C@H]1CN(c2c(F)cc3c(=O)c(C(=O)O)cn(C4C[C@H]4F)c3c2Cl)CC12CC2` (stereo not given in full), the “activity, negative = inhibition” value was 5.51% (inactive). As to `CC1=CC(C)C(C=O)CC1` (stereo not given), the “activity, negative = inhibition” value was -0.903% (inactive).

As to `OCCOc1ccc(OCCO)cc1`, the “activity, negative = inhibition” value was 13.6% [at 95 µM] (inactive). Turning to `COC(=O)[C@@H](N)Cc1ccc(O)c(O)c1`, the Potency is 23.7 µM (active). As for `CC1(C)CO[C@@H](CC(=O)O)CN1`, the “activity, negative = inhibition” value was 3.42% (inactive). Same read-out and setting: the result for `O=C(O)COc1nn(Cc2ccccc2)c2ccccc12` reads -5.87% (inactive). Same read-out and setting: in the case of `CCOC(=O)CCC(C)=O` it was 10.8% (inactive); in that of `CCO/C([O-])=N/c1c[n+](N2CCOCC2)no1`, 7.86% [at 32.5 µM] (inactive).

These data come from PubChem BioAssay (Tox21).
